# Most compounds without a hit are left out; they make up all but 18% or so of the library.
# LDHA block = qHTS assay for inhibitors of human lactate dehydrogenase | L-lactate dehydrogenase A chain (Homo sapiens), P00338 | activity change, % (values are at about 110 or 230 µM) | purified LDHA, NADH/diaphorase-resazurin fluorescence; stronger effect = lower value | hit rate 0.15% among 480,000 | AID 1347041, 2019; in the data active = activity change below about -30%; inconclusive = mostly about -25% to -30%;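 note: plate controls were DMSO wells for no effect and wells without enzyme for full effect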
#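 Resorufin fluorescence (ex540/em590), read at 0 and 20 min after diaphorase/resazurin addition, reports the NADH left after a 5 min room-temperature reaction of 2 nM human LDH5 with 0.06 mM NADH and 0.2 mM pyruvate.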
# DT40 TDP1 no CPT = qHTS for Inhibitors of human tyrosyl-DNA phosphodiesterase 1 (TDP1): qHTS in cells in absence of CPT. DT40 Tdp1-/- hTDP1 cells, no CPT, ATP luminescence, 48 h. Potency, µM (doses to about 46.2 µM), inactives show top-dose activity change, negative = growth inhibition, actives largely listed as inhibitors. hit rate 15% among 420,000. AID 686978, 2013; note: potency is the fitted concentration of half-maximal effect; nearly all actives have a fitted effect of over 55% in size
#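 A cellular qHTS used chicken DT40 cells lacking endogenous Tdp1 but carrying stably transfected human TDP1. Compounds were applied without camptothecin, and cell growth kinetics were judged by ATP-dependent luminescence after ≥48 hr.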
# DT40 TDP1 CPT = qHTS for Inhibitors of human tyrosyl-DNA phosphodiesterase 1 (TDP1): qHTS in cells in presence of CPT | Potency, µM (highest dose often 46.2 µM), for inactives: at the highest dose activity change, negative = growth inhibition, usual class: inhibitors | hit rate 12% among 420,000 | AID 686979, 2013 | chicken DT40 Tdp1-/-;hTDP1 cells + 20 nM CPT, ATP luminescence, 48 h; note: potency is the fitted concentration of half-maximal effect; nearly all actives have a fitted effect of over 55% in size
#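 Cell growth measured by CellTiter-Glo luminescence after a minimum 48 h, 37 C compound exposure with 20 nM CPT in Tdp1-knockout DT40 cells stably expressing hTDP1, seeded 400/well; qHTS titration format.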
# IL1B secr inh = qHTS for Inhibitors of Inflammasome Signaling: IL-1-beta AlphaLISA Primary Screen. hit rate 4.7% among 360,000. THP-1 LPS/ATP IL-1B secretion, AlphaLISA, 16 h; stronger effect = lower value. activity change, % at 57.5 µM; in the data active = activity change below about -50%; inconclusive = mostly about -30% to -49%
#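 Secreted IL-1B measured by AlphaLISA bead assay after 16 h compound exposure of THP-1 cells; compounds (final up to 57.5 uM) added 1 h before LPS (250 ng/mL) and ATP (1.25 mM) stimulation; lower signal means less secretion.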
# Gal4-VP16 FLuc = VP16 counterscreen qHTS for inhibitors of ROR gamma transcriptional activity; Drosophila S2 Gal4-VP16 UAS-luciferase, luminescence, 20 h; Potency, µM (highest dose often 53.6 µM), for the others: at the top dose activity, negative = inhibition, actives largely listed as inhibitors; hit rate 3.5% among 310,000;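 note: Gal4-VP16 expression switched on by copper sulfate through the metallothionein promoter; potency is the fitted concentration of half-maximal effect; nearly all actives have a fitted effect of over 50% in size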
# RORgamma inh = qHTS for inhibitors of ROR gamma transcriptional activity. Nuclear receptor ROR-gamma (Mus musculus), P51450. Drosophila S2 Gal4-RORgamma UAS-luciferase reporter, 20 h. Potency, µM (titrated, usually from 53.6 µM), without a hit: top-dose activity change, negative = inhibition, actives largely listed as inhibitors. hit rate 5.4% among 310,000; note: potency is the fitted concentration of half-maximal effect; nearly all actives have a fitted effect of over 60% in size
# Target sequence (P51450 whole entry, looked up, the tested form may be a part): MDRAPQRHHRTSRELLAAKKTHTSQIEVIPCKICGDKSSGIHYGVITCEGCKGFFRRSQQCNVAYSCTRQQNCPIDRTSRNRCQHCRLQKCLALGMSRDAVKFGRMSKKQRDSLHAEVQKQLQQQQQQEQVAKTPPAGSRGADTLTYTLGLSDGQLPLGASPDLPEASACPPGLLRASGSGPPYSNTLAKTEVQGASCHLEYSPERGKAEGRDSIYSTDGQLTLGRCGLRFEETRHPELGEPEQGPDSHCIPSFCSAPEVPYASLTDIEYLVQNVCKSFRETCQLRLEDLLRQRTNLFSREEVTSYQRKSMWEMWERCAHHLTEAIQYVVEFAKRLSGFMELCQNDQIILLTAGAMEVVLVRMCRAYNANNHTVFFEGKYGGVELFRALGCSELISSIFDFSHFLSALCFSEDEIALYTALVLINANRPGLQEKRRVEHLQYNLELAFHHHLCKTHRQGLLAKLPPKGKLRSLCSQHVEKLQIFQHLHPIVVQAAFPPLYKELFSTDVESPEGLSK
#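 Stably transfected Drosophila Schneider cells are the test system, with ROR gamma fused to Gal4 and luciferase under UAS control; luminescence is read after 20 hr of 700 uM copper sulfate induction at ambient temperature.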
# Starred values were filed as active, the others as inactive; ? = inconclusive; . = not tested or not shown; [ ] = another dose, or the depositor's remark. Unless noted, calls come from the whole dose curve; as a rule, active = well fitted curve in the direction sought with a large enough effect; inconclusive = small, poorly fitted or top-dose-only effect, or another doubt; inactive = no such curve, though single readings can be large; an effect the other way counts as inactive or inconclusive. Unless noted, % is set by controls: 0 for no effect and ±100 for the full control effect.
SMILES,LDHA block,DT40 TDP1 no CPT,DT40 TDP1 CPT,IL1B secr inh,Gal4-VP16 FLuc,RORgamma inh
COc1ccc2nc3sc(C(=O)NCCCN4CCc5ccccc5C4)cc3cc2c1,-3,16µM*,?,-27,-3%,11%[10 µM]
O=C(/C=C/c1cccc2cccnc12)OCc1cc(-c2ccc(Cl)cc2)no1,0,.,.,.,.,.
Cc1onc(-c2ccccc2Cl)c1C(=O)O/N=C(\N)c1cccc([N+](=O)[O-])c1,-5,23µM*,23µM*,-62*,.,.
COc1cccc(-n2cc(C(=O)NCCc3ccc(C)cc3)c3ccccc3c2=O)c1,-4,10µM*,8.2µM*,.,.,.
COc1ccc(OC)c(NC(=O)CN2CCC(C(=O)c3ccc(C)cc3)CC2)c1,5,21µM*,26µM*,-11,1%,15%[10 µM]
CSCCC(C(=O)Nc1c(C)cccc1C)N(C)CCc1ccccc1 (configuration not stated),-1,16µM*,18µM*,-2,.,.
Cc1cc(C)n(-c2nc3sc4c(c3c3nnc(SCC(N)=O)n23)CC(C)(C)OC4)n1,-2,-24%,5%,-21,-4%,8%
CCN(CC)CCNc1ccnc2cc(Cl)ccc12,-7,-22%,-21%,-56*,-5%[0.365 µM],-10%
CC(=O)c1c(N2CCN(c3ccccc3)CC2)nc(=S)n(-c2ccccc2)c1C,-1,21µM*,23µM*,-65*,1%,14%
COc1ccc(C(=O)NC(=C(Cl)Cl)S(=O)(=O)c2ccc(C)cc2)cc1,0,?,?,-95*,?,?
CSc1cccc(NS(=O)(=O)c2ccc(-c3coc(C)n3)cc2)c1,-4,15µM*,?,17,?,?
COc1cc(/C=N/NC(=O)Nc2ccccc2)ccc1OC(C)=O,-4,-23%,-8%,10,-11%,30%
O=C(OC(C(=O)Nc1cc(Cl)cc(Cl)c1)c1ccccc1)C1=COCCO1 (configuration not stated),5,18µM*,?,-51*,-5%,-11%
Cc1oc(-c2ccccc2Cl)nc1CSCC(=O)NC1CCCC1,-2,-8%,-3%,?,0%,-32%
COc1ccc(/C=C/c2c([N+](=O)[O-])c(=O)n(C)c(=O)n2C)c(OC)c1,-5,-26%,12%,-28,-11%,-19%
FC(F)Oc1cccc(NC(=S)N2CCN(c3ccccn3)CC2)c1,-6,7%,-14%,-14,-7%,7.1µM*
Fc1ccc(NC(=S)NCCC2=CCCCC2)cc1,-11,.,.,.,.,.
CCOCCOC(=O)c1nc2ccccc2nc1Nc1cc(C)cc(C)c1,3,.,.,.,.,.
CC(C)c1ccc(CN(C(=O)c2cc(=O)c3ccccc3o2)C2CCS(=O)(=O)C2)cc1 (configuration not stated),-10,.,.,.,.,.
Cc1noc(C)c1S(=O)(=O)Nc1ccc(C(=O)N2CCN(c3ccc(Cl)cc3)CC2)cc1,-1,16µM*,?,-4,-5%,?
O=C1c2ccccc2C(Nc2ccc(S(=O)(=O)N3CCCCCC3)cc2)N1Cc1ccco1 (configuration not stated),0,16µM*,21µM*,-4,-6%,21%
O=C1/C(=C/c2ccc3ccccc3c2)CCC1C1CCCC1 (configuration not stated),3,.,.,.,.,.
Cc1ccnc(NC(c2ccccc2F)c2ccc3cccnc3c2O)c1 (configuration not stated),-2,.,.,.,.,.
COc1cc(/C=C(\C#N)C(N)=C(C#N)C#N)cc(Cl)c1O,22,.,.,.,.,.
COc1ccc(CN(C)CC2CCCN(CCc3ccc(F)cc3)C2)c(OC)c1OC (configuration not stated),-3,15µM*,23µM*,.,-6%,-3%
SMILES,LDHA block,DT40 TDP1 no CPT,DT40 TDP1 CPT,IL1B secr inh,Gal4-VP16 FLuc,RORgamma inh
COc1ccc(NC(=S)NCc2cccnc2)cc1,-6,?,-1%,-18,-21%,-1%
Cc1nc(-c2ccccc2)c(Cc2ccccc2O)c(=O)[nH]1,-7,5.2µM*,5.8µM*,22,-2%,14%
COc1ccc2sc(-c3ccccc3OC)c(-c3ccc(OCCN(C)C)cc3)c2c1,0,21µM*,16µM*,?,.,.
O=C(CSc1nc2ccccc2nc1N1CCCCC1)N1CCN(c2ccccc2)CC1,-1,?,21µM*,-21,6%,20%
O=S(=O)(c1ccc(Cl)cc1)N1CCN(c2nc(C(F)(F)F)nc3ccccc23)CC1,3,?,?,7,.,.
O=C(Nc1ccccc1)c1cc(S(=O)(=O)Nc2cccnc2)ccc1Cl,-4,-17%,-6%,17,-2%,-5%
CCOc1ccc2oc(=O)cc(CN3CCN(c4ccc(Cl)cc4)CC3)c2c1,2,26µM*,23µM*,.,.,.
O=C(Nc1ncccc1O)c1cccc(S(=O)(=O)N2CCN(c3ccc(F)cc3)CC2)c1,3,?,?,4,.,.
CCCCN(CC)CCNC(=O)c1cc2c(=O)oc3ccc(C)cc3c2s1,-9,?,?,.,.,.
Cc1ccc(NC(=O)C(Cc2ccccc2)n2cccc2)cc1 (configuration not stated),-2,23µM*,?,?,4%,25%
CC(C)CC(=O)Nc1ccccc1N1CCCC1,6,0%,-18%,-1,12%,2%
COc1ccc(C(C)C)cc1S(=O)(=O)n1cnc(C)c1,1,23µM*,16µM*,6,6%,-18%
Cc1ccc(S(=O)(=O)NCC(c2ccc(N(C)C)cc2)N2CCc3ccccc32)cc1C (configuration not stated),-3,23µM*,?,.,.,.
O=C(Nc1cc(-c2nc3ccccc3o2)ccc1Cl)c1ccc(N2CCCCC2)c([N+](=O)[O-])c1,-8,18µM*,?,.,.,.
CCOC(=O)Nc1ccc2c(c1)N(C(=O)CN(CC)CC)c1ccccc1CC2,-6,?,?,-17,5%,-9%
CCc1ccc(C2=NNC(=Nc3cccc(S(=O)(=O)N(C)C)c3)SC2)cc1,-9,18µM*,21µM*,-70*,-12%,?
CN(Cc1ccccc1)C(=O)c1cccc(NC(=O)Cc2ccc(NC(=O)C3CCN(C(=O)CCc4ccccc4)CC3)cc2)c1,-1,16µM*,?,-3,.,.
CSc1ccc(C2NC(=S)NC3=C2CCc2ccccc23)cc1 (configuration not stated),21,.,.,.,.,.
CC(C)(C)c1ccc(NC(=O)c2scc3c2CCCC3)cc1,6,.,.,.,.,.
COC(=O)c1ccccc1NC(=S)NC(=O)c1ccccc1C,-4,-20%,23µM*,-8,?,7.9µM*
COc1cc(SC)ccc1C(=O)Nc1ccc2c(c1)OCCO2,-7,?,?,?,?,11µM*
CN(Cc1ccc(Br)cc1)C(=O)c1cc2ccccc2[nH]1,9,.,.,.,.,.

# High-throughput results from PubChem.
